Drawing on PubChem BioAssay (NCATS), this text covers Potency for 29 compounds.

Experiment [1] addresses Cytochrome P450 1A2 (Homo sapiens) (UniProt P05177). The experiment in a line: p450-cyp1a2 (AID 410). Also: potency is read from the fitted curve at half-maximal effect. The gist of the method: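 Luminescent readout of luciferin formed from Luciferin-ME by human CYP1A2; data normalized against complete inhibition by 57 uM furafylline. Enzyme 20nM, substrate 100uM at Km, 100mM KPO4 buffer, 60 min reaction at room temperature.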
Experiment [2] has as its target Mitogen-activated protein kinase 10 (Mus musculus) (UniProt Q61831). As to the kind of experiment: JNK3 AlphaScreen Assay (AID 530; active = well fitted curve in either direction with a large enough effect, not every such curve was filed as active;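 also: kinase came from lysate of stimulated human HepG2 cells; signal reports phosphorylation of biotinylated GST-cJun 1-79 at Ser73 with 10 µM ATP; series mostly up to about 57 µM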). The gist of the method: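 Pre-activated (IL-1β/TNFα) JNK3 in HepG2 lysates phosphorylates biotin-GST-cJun(1-79), 10 uM ATP; anti-phospho-cJun(Ser73) AlphaScreen read at room temperature, pH 7.6 Tris buffer. Compounds pre-incubated 15 min as titrations.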

The target in experiment [3] is 3',5'-cyclic-AMP phosphodiesterase 4B (Homo sapiens) (UniProt Q07343). The experiment in a line: qHTS Assay for Inhibitors of PDE-IV (AID 607; active = well fitted activation curve with a large enough effect in the main read-out, with a control signal flat, not every such curve was filed as active). The procedure, abridged:
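ACTOne HEK293 cells carry a modified cAMP-gated CNG channel and express endogenous PDE4; plated 1000 cells/well, compounds up to 22.9 uM final. Membrane-potential dye fluorescence (ex 535/em 590) was read; parental cells received 10 uM forskolin + 100 uM RO 20-1724.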
(In general: In qHTS, concentration-response curves come from the screen itself.)

Experiment [4] deals with Glucocorticoid receptor (Homo sapiens) (UniProt P04150). As to the kind of experiment: GR-EFC Redistribution (AID 451). Also: potency is read from the fitted curve at half-maximal effect. The note with it: CHO-K1 GR-EFC translocation, beta-gal luminescence, 2 h. The gist of the method: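 CHO-K1 cells expressing nuclear EA and GR-ED fragments of b-gal; compounds titrated up to 46 uM final, 2 h at 37 C. GR nuclear translocation read as complemented b-gal luminescence after 1 h RT detection.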
Sequence of Glucocorticoid receptor (Homo sapiens) (P04150 whole entry, looked up, the tested form may be a part): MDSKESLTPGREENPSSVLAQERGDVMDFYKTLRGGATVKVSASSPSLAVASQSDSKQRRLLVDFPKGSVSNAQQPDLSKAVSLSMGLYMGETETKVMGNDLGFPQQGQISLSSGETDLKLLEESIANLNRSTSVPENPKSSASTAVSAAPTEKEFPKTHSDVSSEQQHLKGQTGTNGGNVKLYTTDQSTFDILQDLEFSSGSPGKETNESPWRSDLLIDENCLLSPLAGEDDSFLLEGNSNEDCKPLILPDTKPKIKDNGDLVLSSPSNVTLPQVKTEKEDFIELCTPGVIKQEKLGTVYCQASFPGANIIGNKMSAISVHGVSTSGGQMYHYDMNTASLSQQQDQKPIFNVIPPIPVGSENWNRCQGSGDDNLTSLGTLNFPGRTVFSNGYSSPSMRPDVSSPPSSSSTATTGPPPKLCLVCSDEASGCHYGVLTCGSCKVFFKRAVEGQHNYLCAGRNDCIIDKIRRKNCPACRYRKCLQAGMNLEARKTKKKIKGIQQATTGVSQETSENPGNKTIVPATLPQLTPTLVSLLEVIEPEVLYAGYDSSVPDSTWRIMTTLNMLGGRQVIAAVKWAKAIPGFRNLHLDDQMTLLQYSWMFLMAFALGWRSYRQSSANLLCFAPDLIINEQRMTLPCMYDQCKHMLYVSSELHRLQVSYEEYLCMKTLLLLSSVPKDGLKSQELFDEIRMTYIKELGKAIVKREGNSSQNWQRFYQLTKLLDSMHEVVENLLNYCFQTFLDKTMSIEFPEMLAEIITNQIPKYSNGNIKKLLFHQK

The target of experiment [5] is Cytochrome P450 2C9 (Homo sapiens) (UniProt P11712). As to the kind of experiment: qHTS Assay for Inhibitors and Substrates of Cytochrome P450 2C9 (AID 883; active = well fitted curve in the direction sought with a large enough effect; an effect the other way counts as inactive or inconclusive; also: nearly all actives have a fitted effect of over 60% in size; also: potency is read from the fitted curve at half-maximal effect). The gist of the method: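 Signal: luciferase luminescence reporting luciferin produced by CYP2C9. Conditions: 10nM enzyme, Luciferin-H 100uM at KM, 25mM KPO4, 37C, 60 min NADPH-driven reaction. Reference: 57uM sulphaphenazole as 100% inhibition.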
Sequence of Cytochrome P450 2C9 (Homo sapiens) (P11712 whole entry, looked up): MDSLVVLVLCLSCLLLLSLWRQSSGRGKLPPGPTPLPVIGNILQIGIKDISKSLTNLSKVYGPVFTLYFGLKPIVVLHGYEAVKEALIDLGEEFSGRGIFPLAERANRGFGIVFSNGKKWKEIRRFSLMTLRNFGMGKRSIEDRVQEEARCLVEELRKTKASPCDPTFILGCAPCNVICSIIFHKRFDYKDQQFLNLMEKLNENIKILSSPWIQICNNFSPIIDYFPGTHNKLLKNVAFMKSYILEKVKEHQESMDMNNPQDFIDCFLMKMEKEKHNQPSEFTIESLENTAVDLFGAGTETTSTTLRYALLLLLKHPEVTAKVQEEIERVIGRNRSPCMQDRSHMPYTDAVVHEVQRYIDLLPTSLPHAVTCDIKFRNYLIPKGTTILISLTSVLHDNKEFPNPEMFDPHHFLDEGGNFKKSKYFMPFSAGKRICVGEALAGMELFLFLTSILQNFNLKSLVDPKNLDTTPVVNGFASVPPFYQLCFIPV

For experiment [6], the target named is Cytochrome P450 2D6 (Homo sapiens) (UniProt P10635). The experiment in a line: qHTS Assay for Inhibitors and Substrates of Cytochrome P450 2D6 (AID 891; active = well fitted curve in the direction sought with a large enough effect; an effect the other way counts as inactive or inconclusive;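 also: luciferin methyl ether substrate demethylated by CYP2D6 with NADPH regeneration; nearly all actives have a fitted effect of over 60% in size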). The procedure, abridged: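 Human CYP2D6 (5 nM) with 30 uM Luciferin-ME EGE (at Km) in 100 mM KPO4, compound preincubated 10 min, then NADPH regeneration system for 60 min at room temperature. Luciferin read by luminescence; normalized to 1.43 uM quinidine.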
Sequence of Cytochrome P450 2D6 (Homo sapiens) (P10635 whole entry, looked up): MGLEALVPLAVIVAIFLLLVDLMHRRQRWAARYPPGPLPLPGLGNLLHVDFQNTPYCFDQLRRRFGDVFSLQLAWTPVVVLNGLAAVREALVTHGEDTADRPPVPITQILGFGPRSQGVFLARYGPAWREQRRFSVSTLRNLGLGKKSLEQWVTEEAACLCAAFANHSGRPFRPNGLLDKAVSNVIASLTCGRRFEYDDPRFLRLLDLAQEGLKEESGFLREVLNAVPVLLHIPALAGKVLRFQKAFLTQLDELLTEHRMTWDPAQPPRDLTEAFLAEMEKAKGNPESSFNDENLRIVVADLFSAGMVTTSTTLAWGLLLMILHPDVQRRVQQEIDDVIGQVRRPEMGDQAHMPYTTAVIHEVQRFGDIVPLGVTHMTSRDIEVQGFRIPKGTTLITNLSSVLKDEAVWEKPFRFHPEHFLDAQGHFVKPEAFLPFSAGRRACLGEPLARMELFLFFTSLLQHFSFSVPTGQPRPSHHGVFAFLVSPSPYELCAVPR

The target of experiment [7] is Cytochrome P450 2C19 (Homo sapiens) (UniProt P33261). As to the kind of experiment: qHTS Assay for Inhibitors and Substrates of Cytochrome P450 2C19 (AID 899; active = well fitted curve in the direction sought with a large enough effect; an effect the other way counts as inactive or inconclusive; also: nearly all actives have a fitted effect of over 60% in size; also: potency is read from the fitted curve at half-maximal effect). The procedure, abridged: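 Signal comes from luciferase acting on luciferin released by CYP2C19-mediated hydroxylation of Luciferin-H EGE, 10uM (KM). Assay mix: 5nM enzyme, 50mM KPO4; 60 min at 37C with NADPH regeneration. Data normalized against 57uM ketoconazole.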
Sequence of Cytochrome P450 2C19 (Homo sapiens) (P33261 whole entry, looked up): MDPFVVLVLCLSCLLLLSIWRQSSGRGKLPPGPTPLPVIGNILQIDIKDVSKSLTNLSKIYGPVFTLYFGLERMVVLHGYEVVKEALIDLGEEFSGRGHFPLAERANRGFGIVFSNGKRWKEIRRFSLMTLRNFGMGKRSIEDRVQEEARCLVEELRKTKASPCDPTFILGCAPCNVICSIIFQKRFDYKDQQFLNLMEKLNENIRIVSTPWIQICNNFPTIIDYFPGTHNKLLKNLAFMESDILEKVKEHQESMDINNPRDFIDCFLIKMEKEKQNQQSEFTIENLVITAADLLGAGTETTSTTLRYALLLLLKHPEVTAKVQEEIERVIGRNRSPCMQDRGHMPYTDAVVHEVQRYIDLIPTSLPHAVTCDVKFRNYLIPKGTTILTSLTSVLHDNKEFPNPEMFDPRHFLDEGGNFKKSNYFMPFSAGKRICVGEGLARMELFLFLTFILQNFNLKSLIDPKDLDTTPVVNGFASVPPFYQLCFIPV

For experiment [8], the target named is Cytochrome P450 3A4 (Homo sapiens) (UniProt P08684). As to the kind of experiment: qHTS Assay for Inhibitors and Substrates of Cytochrome P450 3A4 (AID 884; active = well fitted curve in the direction sought with a large enough effect; an effect the other way counts as inactive or inconclusive; also: potency is read from the fitted curve at half-maximal effect; nearly all actives have a fitted effect of over 50% in size). The procedure, abridged:
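20 nM human CYP3A4 with 25 uM Luciferin-PPXE (at KM) in 200 mM KPO4, preincubated 10 min with compound; NADPH regeneration started a 60 min RT reaction. Luciferin detected by luminescence, normalized to 57 uM ketoconazole as full inhibition.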

Experiment [9] shares this target. As to the kind of experiment: qHTS Assay for Activators of Cytochrome P450 3A4 (AID 885; active = well fitted curve in the direction sought with a large enough effect; an effect the other way counts as inactive or inconclusive; also: nearly all actives have a fitted effect of over 65% in size). The procedure, abridged:
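20nM CYP3A4 + 25uM Luciferin-PPXE (=KM), 200mM KPO4; cpd 10 min RT; NADPH regen, 60 min RT; stop w/ detection buffer, 20 min; luminescence. Normalized to 57 uM ketoconazole.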

The target in experiment [10] is Tyrosyl-DNA phosphodiesterase 1 (Homo sapiens) (UniProt Q9NUW8). The experiment in a line: Confirmation Assay for Inhibitors of Tyrosyl-DNA Phosphodiesterase (TDP1) (AID 489007; active = well fitted curve in the direction sought with a large enough effect; an effect the other way counts as inactive or inconclusive; also: potency is read from the fitted curve at half-maximal effect; nearly all actives have a fitted effect of over 40% in size). Particulars: recombinant human TDP1 enzymatic activity, dose-response. The gist of the method: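 Tdp1 1 nM + cpd, 15 min RT; add biotin/phosphotyrosine-FITC oligo 15 nM, 5 min RT; add AS donor/acceptor beads 10 ug/ml, 10 min RT; read AlphaScreen. No-enzyme wells = max signal.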
Sequence of Tyrosyl-DNA phosphodiesterase 1 (Homo sapiens) (Q9NUW8 whole entry, looked up): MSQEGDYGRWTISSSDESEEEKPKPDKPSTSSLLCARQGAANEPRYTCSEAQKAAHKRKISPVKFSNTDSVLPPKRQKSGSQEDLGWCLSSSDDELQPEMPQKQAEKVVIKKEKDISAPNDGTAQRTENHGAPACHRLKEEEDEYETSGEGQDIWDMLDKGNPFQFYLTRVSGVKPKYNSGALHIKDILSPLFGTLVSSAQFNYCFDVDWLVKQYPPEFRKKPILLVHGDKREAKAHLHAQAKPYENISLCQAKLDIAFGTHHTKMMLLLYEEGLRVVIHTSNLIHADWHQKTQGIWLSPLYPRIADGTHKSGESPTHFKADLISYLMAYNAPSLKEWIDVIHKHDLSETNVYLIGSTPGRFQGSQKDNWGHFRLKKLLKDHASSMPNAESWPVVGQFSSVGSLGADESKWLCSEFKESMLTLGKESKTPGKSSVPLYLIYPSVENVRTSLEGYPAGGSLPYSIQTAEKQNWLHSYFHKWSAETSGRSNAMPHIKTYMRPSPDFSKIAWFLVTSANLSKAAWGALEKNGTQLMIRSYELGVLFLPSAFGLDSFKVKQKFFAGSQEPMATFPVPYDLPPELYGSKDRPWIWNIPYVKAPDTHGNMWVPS

Unmarked numbers belong to inactive results. Inconclusive results are not listed. Active and inactive are the calls of the source. Unless noted, calls follow the shape of the full dose curve.

Sequence of Cytochrome P450 3A4 (Homo sapiens) (P08684 whole entry, looked up): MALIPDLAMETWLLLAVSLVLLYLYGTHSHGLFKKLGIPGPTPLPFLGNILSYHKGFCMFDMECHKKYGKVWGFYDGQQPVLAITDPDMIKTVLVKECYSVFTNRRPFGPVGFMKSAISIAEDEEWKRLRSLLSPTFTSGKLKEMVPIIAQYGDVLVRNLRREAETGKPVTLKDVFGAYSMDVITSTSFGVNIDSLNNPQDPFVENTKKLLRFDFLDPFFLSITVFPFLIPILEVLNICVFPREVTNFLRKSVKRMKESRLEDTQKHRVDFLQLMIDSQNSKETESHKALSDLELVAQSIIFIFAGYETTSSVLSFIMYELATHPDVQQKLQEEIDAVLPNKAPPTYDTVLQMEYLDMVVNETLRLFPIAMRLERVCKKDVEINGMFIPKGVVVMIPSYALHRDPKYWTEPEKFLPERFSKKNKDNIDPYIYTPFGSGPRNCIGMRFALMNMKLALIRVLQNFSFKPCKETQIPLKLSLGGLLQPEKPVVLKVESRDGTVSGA
Sequence of Cytochrome P450 1A2 (Homo sapiens) (P05177 whole entry, looked up): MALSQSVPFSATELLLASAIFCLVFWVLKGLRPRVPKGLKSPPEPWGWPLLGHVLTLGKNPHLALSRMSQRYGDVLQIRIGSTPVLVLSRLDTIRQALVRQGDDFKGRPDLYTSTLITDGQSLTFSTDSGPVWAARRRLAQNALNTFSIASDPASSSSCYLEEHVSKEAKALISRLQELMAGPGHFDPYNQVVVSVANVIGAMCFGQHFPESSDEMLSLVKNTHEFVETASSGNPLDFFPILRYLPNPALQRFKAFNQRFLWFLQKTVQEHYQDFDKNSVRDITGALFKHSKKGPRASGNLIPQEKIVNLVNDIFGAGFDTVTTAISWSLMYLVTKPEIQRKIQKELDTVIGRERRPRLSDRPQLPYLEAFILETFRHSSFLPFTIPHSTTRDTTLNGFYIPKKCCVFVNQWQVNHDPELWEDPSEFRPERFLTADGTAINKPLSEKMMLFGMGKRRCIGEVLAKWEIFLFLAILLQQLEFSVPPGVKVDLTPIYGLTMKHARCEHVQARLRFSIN
Sequence of 3',5'-cyclic-AMP phosphodiesterase 4B (Homo sapiens) (Q07343 whole entry, looked up): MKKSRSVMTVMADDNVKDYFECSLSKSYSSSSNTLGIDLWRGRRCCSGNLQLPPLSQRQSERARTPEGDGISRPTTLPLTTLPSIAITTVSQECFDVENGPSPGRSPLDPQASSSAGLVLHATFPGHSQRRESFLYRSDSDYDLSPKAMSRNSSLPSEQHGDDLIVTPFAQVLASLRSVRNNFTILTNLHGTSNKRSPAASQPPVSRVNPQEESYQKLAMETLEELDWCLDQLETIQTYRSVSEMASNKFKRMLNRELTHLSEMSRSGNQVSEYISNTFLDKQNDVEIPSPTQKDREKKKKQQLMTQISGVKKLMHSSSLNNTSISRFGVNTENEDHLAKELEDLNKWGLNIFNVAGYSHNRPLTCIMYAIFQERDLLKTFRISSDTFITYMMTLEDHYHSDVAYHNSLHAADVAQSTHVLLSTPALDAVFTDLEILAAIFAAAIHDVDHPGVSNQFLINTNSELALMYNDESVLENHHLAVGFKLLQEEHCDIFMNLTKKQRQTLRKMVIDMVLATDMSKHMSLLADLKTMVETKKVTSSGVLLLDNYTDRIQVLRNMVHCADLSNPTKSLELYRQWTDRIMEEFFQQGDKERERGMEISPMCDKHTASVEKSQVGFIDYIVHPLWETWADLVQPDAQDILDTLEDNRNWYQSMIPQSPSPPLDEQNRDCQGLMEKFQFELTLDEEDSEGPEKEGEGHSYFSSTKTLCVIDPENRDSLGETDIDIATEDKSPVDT

On to `COCCn1c(C(=O)N2CCCC2)cc2c1C[C@H]1CN(C(=O)c3ccccc3)[C@@](Cc3ccc(F)cc3)(C(=O)OC)[C@@H]21`, for which the Potency in experiment [1] is 31.6 µM (active). For the same compound, the Potency entry in experiment [2] and in experiment [3] was “inactive” throughout.

`CCC#CCOCC(=O)Nc1ccccc1`: the Potency in experiment [1] was 25.1 µM (active). The Potency entry in [2] and in [3] was “inactive” in each case.

With `CC1(C)S[C@@H]2[C@@H](NC(=O)[C@@H](N)c3ccccc3)C(=O)N2[C@H]1C(=O)O`, the Potency result in experiment [1], in [2] and in experiment [3] was “inactive” each time.

As to `COC(=O)[C@@]1(Cc2ccc(OC)cc2)[C@H]2c3cc(C(=O)N4CCCC4)n(CCc4c[nH]c5ccc(OC)cc45)c3C[C@H]2CN1C(=O)c1ccccc1`, the Potency in experiment [1] was 10 µM (active). Besides, the Potency entry in [2] and in [3] was “inactive” in each case.

`COC(=O)[C@@]1(Cc2ccc(F)cc2)[C@H]2c3cc(C(=O)N(C)C)n(CCc4c[nH]c5ccc(OC)cc45)c3C[C@H]2CN1C(=O)c1ccccc1`: the Potency in [1] is 12.6 µM (active). Besides, the Potency result in experiment [2] and in experiment [3] was “inactive” throughout.

For the compound `COC(=O)[C@@]1(Cc2ccc(F)cc2)[C@H]2c3cc(C(=O)N(C)C)n(Cc4cccc5ccccc45)c3C[C@H]2CN1C(=O)c1ccccc1`, the Potency in [1] was 6.31 µM (active). Besides, the Potency result in experiment [2] and in [3] was “inactive” in each case.

`O=C(N[C@@H](c1ccccc1)[C@@H]1C[C@H]1C(=O)O)OCc1ccccc1`: in [1], the Potency was 20 µM (active). Moreover, the Potency entry in experiment [2] and in experiment [3] was “inactive” throughout.

On to `C[C@@]1(C(NC(=O)c2ccccc2)c2ccc(-c3ccccc3)cc2)C[C@H]1C1CCCCC1` (stereo partly drawn), for which the Potency result in experiment [1], in experiment [2] and in [3] was “inactive” in each case.

For `CC(C)C[C@@H](CC(=O)N[C@@H](CCC(=O)O)CC(=O)O)NC(=O)[C@@H]1CCCC[C@H]1NC(=O)C[C@H](CCCN)NC(=O)C[C@H](CO)NC(=O)[C@@H]1CCCC[C@H]1N`, the Potency entry in experiment [1], in [5], in experiment [6] and in experiment [7] was “inactive” each time. Also, the Potency in [4] was > 46 µM.

Regarding `CC1=C(C(=O)OCc2ccccc2)C(c2ccccc2)NC(=O)N1CCCCCC(=O)O` (stereo not drawn), the Potency in experiment [1] is 20 µM (active). In addition, the Potency entry in experiment [2] and in experiment [3] was “inactive” in each case.

On to `COC(=O)[C@@]1(Cc2ccc(F)cc2)[C@H]2c3cc(C(=O)N(C)C)n(Cc4ccc(Cl)c(C(F)(F)F)c4)c3C[C@H]2CN1C(=O)c1ccccc1`, for which the results for the Potency in experiment [1], in experiment [5] and in [8] were 15.8 µM (active), 3.98 µM (active) and 2 µM (active), respectively. For the same compound, the Potency entry in [2], in [3] and in experiment [9] was “inactive” throughout.

Take `CC(Cc1ccccc1)C(=O)NCc1ccccn1` (stereo not drawn): in experiment [1], the Potency was 15.8 µM (active). Further, the Potency result in experiment [2] and in experiment [3] was “inactive” each time.

Regarding `CCCCC#Cc1ccccc1CC(=O)Nc1ccccc1`, the Potency in experiment [1] was 2.51 µM (active); in experiment [5], 2.51 µM (active); in experiment [7] it was 0.794 µM (active); in experiment [10], 31.6 µM (active). Besides, the Potency result in experiment [2] and in [9] was “inactive” in each case.

As to `CCc1c2c(nc3cccc(SC)c13)COC2`, the Potency in experiment [1] is 2.51 µM (active). In addition, the Potency result in experiment [2] was “inactive”.

As for `CCC/C=C(\CCC)C(NC(=O)Oc1ccc(F)cc1)c1ccc(C(=O)OC)cc1` (stereo not drawn), the Potency result in [1] and in experiment [2] was “inactive” throughout.

Regarding `CCC#CCOCC(=S)Nc1ccccc1`, the Potency in experiment [1] is 15.8 µM (active). The Potency result in [2] and in experiment [3] was “inactive” throughout.

As to `COC(=O)c1ccc(C#CC(NP(=O)(c2ccccc2)c2ccccc2)c2ccccc2)cc1` (stereo not drawn), the Potency in experiment [1] is 20 µM (active). The Potency result in experiment [2] was “inactive”.

Turning to `C[C@@]1(C(NC(=O)c2ccc(-c3ccccc3)cc2)c2ccc(Cl)cc2)C[C@H]1C1CCCCC1` (stereo partly drawn), the Potency result in experiment [1], in [2] and in [3] was “inactive” throughout.

`CCCC/C=C/C(NC(=O)c1ccc(-c2ccccc2)cc1)c1ccccc1` (stereo not drawn): the Potency in experiment [1] was 15.8 µM (active). Moreover, the Potency result in experiment [2] and in [3] was “inactive” in each case.

Consider `C[C@@]1(C(NC(=O)Cc2ccc(C(F)(F)F)cc2)c2ccc(-c3ccccc3)cc2)C[C@H]1C1CCCCC1` (stereo partly drawn), for which the Potency result in [1], in experiment [2] and in [3] was “inactive” in each case.

For the compound `COC(=O)[C@@]1(Cc2ccc(OC)cc2)[C@H]2c3cc(C(=O)N(C)C)n(CCN4CNCC4=O)c3C[C@H]2CN1C(=O)c1ccccc1`, the Potency in experiment [1] was 20 µM (active). In addition, the Potency result in experiment [2] and in [3] was “inactive” each time.

With `O=C(Cc1ccccc1I)Nc1ccccc1`, the Potency in experiment [1] was 12.6 µM (active). In addition, the Potency result in experiment [2] and in [3] was “inactive” throughout.

For the compound `CCCC[C@@H]1C[C@H]1C(NC(=O)c1ccc(-c2ccccc2)cc1)c1ccc(-c2ccccc2)cc1` (stereo partly drawn), the Potency result in experiment [1] and in [2] was “inactive” in each case.

Take `COC(=O)[C@@]1(Cc2ccc(OC)cc2)[C@H]2c3cc(C(=O)N4CCCC4)n(Cc4c(CO)[nH]cc(C)c4=O)c3C[C@H]2CN1C(=O)c1ccccc1`: the Potency in [1] was 25.1 µM (active). For the same compound, the Potency entry in experiment [2] and in experiment [3] was “inactive” in each case.

For `COC(=O)[C@@]1(Cc2ccc(F)cc2)[C@H]2c3cc(C(=O)N(C)C)n(Cc4cc(F)c(F)c(F)c4)c3C[C@H]2CN1C(=O)c1ccccc1`, the Potency result in [1] and in experiment [2] was “inactive” each time.

For the compound `COC(=O)[C@@]1(Cc2ccc(F)cc2)[C@H]2c3cc(C(=O)N4CCCC4)n(CCO)c3C[C@H]2CN1C(=O)c1ccccc1`, in [1], the Potency is 25.1 µM (active). Besides, the Potency result in [2] and in experiment [3] was “inactive” each time.

On to `COC(=O)[C@@]1(Cc2ccc(F)cc2)[C@H]2c3cc(C(=O)N(C)C)n(C)c3C[C@H]2CN1C(=O)c1ccccc1`, for which, in experiment [1], the Potency was 31.6 µM (active). For the same compound, the Potency result in experiment [2] and in experiment [3] was “inactive” each time.

On to `COc1cc(/C=C\C(=O)N2CCCCC2=O)cc(OC)c1OC`, for which the values for the Potency in experiment [1] and in experiment [4] were 0.1 µM (active) and > 46 µM, respectively. Further, the Potency entry in [5], in experiment [6] and in [7] was “inactive” throughout.

Consider `CC(C)[C@@H](CC(=O)N[C@@H]1CCCC[C@H]1C(=O)N[C@H](CC(=O)N[C@@H](CCC(=O)O)CC(=O)O)Cc1c[nH]c2ccccc12)NC(=O)C[C@H](CO)NC(=O)[C@@H]1CNCC[C@H]1N`, for which the Potency result in experiment [1], in experiment [6] and in experiment [7] was “inactive” in each case. The Potency in experiment [4] was > 46 µM.
